16 compounds from PubChem BioAssay (NCATS) can be followed below.

The structures appear in SMILES notation. Inconclusive results are not listed. Unmarked numbers belong to inactive results. Calls of active or inactive are those of the source. The call rests on the fitted dose curve; in most records, active means well fitted inhibition curve with a large enough effect; inconclusive means small, poorly fitted or top-dose-only effect; inactive means flat fitted curve, though single readings scatter.

Holding throughout (assay): Cytotoxic Profiling of Annotated Libraries Using Quantitative High-Throughput Screening (AID 1296008); further: nearly all actives have a fitted effect of over 60% in size
What all share (conditions): Five cell lines viability, CellTiter-Glo ATP luminescence, 48-72 h; max response: hits give low values
On the technique in general: ATP-based viability assays read luminescence as a measure of living cells.

In one assay the test system is CRL-7250. In outline:
(§1)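 Cytotoxicity was measured as CellTiter-Glo ATP luminescence, read after 10 min at room temperature. Compound treatment of the cells lasted 48 or 72 hr at 37 degrees Celsius in a qHTS format.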

The test system of the next assay is HEK293. An outline of the steps: as §1
The next assay relates to HaCat. An outline of the steps: as §1
The test system of the next assay is KB-3-1. An outline of the steps:
as §1

The next assay deals with NIH3T3. An outline of the steps: as §1
On the % scale 0 is the no-effect control and ±100 the full control effect; potency means the concentration at half of the fitted maximal effect.

As for `CCOC(=O)C(CCc1ccccc1)NC(C)C(=O)N1C(=O)N(C)CC1C(=O)O` (stereo not given), the max response with CRL-7250 is 3.58%; in the assay with HEK293 it was -4.81%; in the assay on HaCat it was -19.4%; with NIH3T3, 1.45%. Further, the outcome in the assay with KB-3-1 was inactive.
`C/C1=C\CC[C@]2(C)O[C@@H]2[C@H](O)[C@H](C(C)C)[C@H](OC(=O)/C=C/c2ccccc2)C1`: the max response is -51% with CRL-7250; -26.5% in the assay with HEK293; -5.06% in the assay on HaCat; -3.73% in the assay with KB-3-1; 2.07% in the assay with NIH3T3.
In the case of `C=C1CCC2C(C)(C(=O)OC)CCCC2(C)C1CCC(C)CC(=O)O` (stereo not given), the outcome in the assay with CRL-7250 was inactive. The max response is -9.98% in the assay with HEK293, -22.8% with HaCat, 0.0997% in the assay with KB-3-1 and 2.98% with NIH3T3.
Consider `O=C(O)COCCN1CCN([C@H](c2ccccc2)c2ccc(Cl)cc2)CC1`, for which the max response in the assay on CRL-7250 is 2.26%; in the assay with HEK293, -2.41%; in the assay on HaCat, -30.6%; in the assay on KB-3-1 it was 0.104%; in the assay with NIH3T3 it was 0.14%.
On to `CC(=O)OC1C[C@]2(C)C(O)CC(C)=C[C@H](OC(=O)c3ccc(O)cc3)C2[C@]1(O)C(C)C` (stereo not given in full), for which the max response is 1.7% in the assay with CRL-7250; -3.03% with HEK293; -0.241% in the assay with HaCat; 4.36% with KB-3-1; 3.62% with NIH3T3.
In the case of `CC(C)(C)OC(=O)N1CCC(OCc2nc(-c3ccncc3)no2)CC1`, the max response with CRL-7250 is -15.9%; with HEK293, 0.811%; with HaCat, 4.75%; with KB-3-1, -6.38%; in the assay on NIH3T3, -1.32%.
Turning to `NC(=O)c1cnc(NCCc2ccc(O)c(Cl)c2)nc1NCc1ccccc1`, the Potency with CRL-7250 was 7.31 µM (active); in the assay on HEK293 it was 6.51 µM (active); in the assay with HaCat it was 14.6 µM (active); with KB-3-1, 16.4 µM (active); in the assay on NIH3T3, 5.17 µM (active).
Consider `C/C=C1\[C@H](OC2OC(COC3OC(CO)C(O)C(O)C3O)C(O)C(O)C2O)OC=C(C(=O)OC)[C@H]1CC(=O)OCCc1ccc(O)cc1` (stereo not given in full), for which the max response with CRL-7250 is -3.04%; in the assay with HEK293, -70.9%; with HaCat it was -0.414%; in the assay with KB-3-1, 2.72%; with NIH3T3, -38.2%.
The matching figures for `OCC(CO[C@@H]1O[C@H](CO)[C@@H](O)[C@H](O)[C@H]1O)c1ccc2c(c1)OCO2` (stereo not given in full): 0.071%, -1.28%, 1.18%, -7.72% and -0.622%.
With `C[C@@H]1O[C@@H](O[C@H]2[C@H](O[C@H]3[C@H](O)[C@@H](C(=O)O)O[C@@H](O[C@H]4CC[C@@]5(C)C(CC[C@]6(C)C5CC[C@]57OC[C@@]8(CCC(C)(C)CC85)[C@H](O)C[C@]76C)C4(C)C)[C@@H]3O[C@@H]3O[C@H](CO)[C@@H](O[C@@H]4OC[C@@H](O)[C@H](O)[C@H]4O)[C@H](O)[C@H]3O)O[C@H](CO)[C@H](O)[C@@H]2O)[C@H](O)[C@H](O)[C@H]1O` (stereo not given in full), the max response in the assay on CRL-7250 was -4.31%; with HEK293, -0.169%; in the assay on HaCat it was 1.4%; in the assay on NIH3T3, 2.61%. The compound was called inactive in the assay with KB-3-1.
Take `O=C(OCC1=CC(O)C2C=CO[C@@H](O[C@@H]3O[C@H](CO)[C@@H](O)[C@H](O)[C@H]3O)C12)c1ccccc1` (stereo not given in full): the max response with CRL-7250 was -3.02%; in the assay with HEK293, -4.16%; in the assay on HaCat, 1.81%; in the assay on KB-3-1, 2.99%; with NIH3T3, 1.21%.
Take `CCC(O)(C(=O)OCc1ccccc1NC(=O)CCC(=O)O)C(C)O` (stereo not given): the result in the assay with CRL-7250 and with KB-3-1 was inactive. Further, the figures for the max response in the assay on HEK293, with HaCat and in the assay on NIH3T3 were -0.446%, -3.62% and -2.36%, respectively.
For `C=C1C[C@]23C[C@H]1CC[C@H]2C1=C[C@H]2OC(=O)[C@@](C)([C@H]1[C@@H]3C(=O)O)[C@H]2O`, the max response with CRL-7250 was 2.1%; with HEK293, 4.48%; in the assay on HaCat, 1.41%; with NIH3T3, 3.03%. Also, in the assay on KB-3-1, the outcome was inactive.
With `C=C1C[C@]23C[C@H]1CC[C@H]2[C@@]12CC[C@H](O)[C@@](C)(C(=O)O1)[C@H]2[C@@H]3C(=O)O`, the max response with CRL-7250 was -11.3%; in the assay with HEK293, -4.65%; in the assay on HaCat, -1.9%; with KB-3-1, 6.55%; with NIH3T3, 3.45%.
On to `COC(C(=O)N1Cc2[nH]nc(NC(=O)c3ccc(N4CCN(C)CC4)cc3)c2C1)c1ccccc1` (stereo not given), for which the Potency with CRL-7250 is 1.84 µM (active); in the assay with HEK293 it was 1.64 µM (active); with HaCat, 5.8 µM (active); in the assay on KB-3-1 it was 8.2 µM (active); with NIH3T3, 4.11 µM (active).
`COC(=O)[C@H](O)[C@H]1C(C)(C)[C@H](OC(=O)C(C)C)[C@@]2(O)C(=O)[C@]1(C)C1CC[C@]3(C)C(CC(=O)O[C@H]3c3ccoc3)[C@]13O[C@@H]32` (stereo not given in full): the max response with CRL-7250 is -16.9%; in the assay on HEK293, -5.39%; in the assay with HaCat, -4.38%; with NIH3T3 it was -25.1%. The outcome with KB-3-1 was inactive.
